Compounds with a hit are over-represented: about 1.4% of the library has one in this group of screens.
GALR2 blocker: antagonists of human galanin receptor 2 (GALR2); O43603; GALR2-expressing cells, antagonist mode; inhibition, % at 4 µM; 140,000 compounds, 0.39% hits; AID 828; in the data active = inhibition above about 27%;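 note: cells stimulated with galanin 1-16 at roughly its EC80; 0% = agonist challenge control and 100% = basal control without agonist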
Target sequence (O43603 whole entry, looked up): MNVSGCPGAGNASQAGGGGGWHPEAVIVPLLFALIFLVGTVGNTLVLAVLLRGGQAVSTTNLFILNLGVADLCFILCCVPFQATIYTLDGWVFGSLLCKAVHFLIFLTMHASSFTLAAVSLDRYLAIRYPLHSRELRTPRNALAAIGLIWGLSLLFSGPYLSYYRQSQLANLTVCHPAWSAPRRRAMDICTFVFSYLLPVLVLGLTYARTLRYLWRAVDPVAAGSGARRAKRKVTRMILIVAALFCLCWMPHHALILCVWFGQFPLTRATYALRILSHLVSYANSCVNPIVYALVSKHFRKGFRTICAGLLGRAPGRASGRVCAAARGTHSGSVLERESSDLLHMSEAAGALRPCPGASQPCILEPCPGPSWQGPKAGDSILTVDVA
GALR2 agonist: activates the human galanin receptor 2. 140,000 compounds, 0.48% hits. GALR2-expressing cells, agonist activation read-out. O43603. AID 803. activation, % (no concentration beside the values); in the data active = activation above about 5%, passing the limit was not always enough;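 note: 0% = vehicle buffer wells and 100% = reference agonist at full effect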
CD11b adhes inh: CD11b/CD18-fibrinogen binding inhibition | inhibition, % at 10 µM | 93,000 compounds, 0.54% hits | K562 CD11b/CD18 adhesion to fibrinogen, ATPlite luminescence; Mn2+ added to activate the integrin | AID 1497;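 active = primary inhibition of 50% or more at 10 µM, then 40% or more on retest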
S1P2 blocker: antagonists of human S1P2 receptor. inhibition, % at 5 µM. cell-based S1P2 antagonist assay, inhibition at 5 uM. 97,000 compounds, 0.21% hits; in the data active = inhibition above about 45%;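 note: CRE beta-lactamase reporter cells expressing human S1P2 stimulated with S1P; 0% = agonist at EC80 alone and 100% = agonist plus reference antagonist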
S1P2 agonist: S1P2 (human) receptor agonism; 97,000 compounds, 0.46% hits; S1P2-expressing cell line, agonist reporter read-out; O95136; activation, % at 4.5 µM; AID 729; in the data active = activation above about 16%;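 note: 0% = vehicle low control and 100% = maximal reference agonist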
Mac1 fbg enh: enhancers of human CD11b/CD18 binding to fibrinogen. K562 CD11b/CD18 adhesion to fibrinogen, ATPlite luminescence. activation, % at 10 µM. AID 1499. 93,000 compounds, 0.07% hits;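 active = 10 µM primary screen giving 50% or more activity, confirmed by 40% or more on retest at that dose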
GALR2 agon conf: confirmation of human galanin receptor 2 (GALR2) agonists; shares compounds with GALR2 agonist; GALR2-expressing cells, agonist activation; activation, % at 5.6 µM; 460 compounds, 10% hits; AID 864; in the data active = activation above about 8.4%;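 note: 0% = buffer-only vehicle wells and 100% = full reference agonist response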
BLA act counter: beta-lactamase activation, GALR2 counterscreen | CHO NFAT-bla reporter, beta-lactamase FRET activation | 460 compounds, 10% hits | AID 865 | shares compounds with GALR2 agonist | activation, % at 5.6 µM;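 active = activation above the screen-wide mean activation plus 3 SD, cut at about 8% in these data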;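 note: 0% = DMSO with PBS wells and 100% = thapsigargin positive control wells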
* hit, by the source's call.

What do the screens show for `Cc1cccn2c(=O)c3cc(C#N)c(=O)n(-c4c(C)n(C)n(-c5ccccc5)c4=O)c3nc12`?
GALR2 blocker: 5; GALR2 agonist: -1; CD11b adhes inh: -2; Mac1 fbg enh: 2

What do the screens show for `O=C(Nc1ccc2nc(-c3cccnc3)[nH]c2c1)C1CCCCC1`?
GALR2 blocker: 12; GALR2 agonist: -1; S1P2 blocker: -12; S1P2 agonist: 1

Results for COc1ccc(Cc2nc(C(=O)Nc3ccc(OC)cc3)cs2)cc1 ?
GALR2 blocker: -5; GALR2 agonist: 27*; CD11b adhes inh: 87; S1P2 blocker: 0; S1P2 agonist: -6; Mac1 fbg enh: -6; GALR2 agon conf: -2; BLA act counter: -4

How did CCn1c(=O)c(C(=O)NCc2ccccn2)c(O)c2ccccc21 do in these assays?
GALR2 blocker: 3; GALR2 agonist: -1; CD11b adhes inh: -12; S1P2 blocker: -1; S1P2 agonist: -4; Mac1 fbg enh: -1

How did CCOC(=O)C1C(=O)CC(C)(O)C(C(=O)OCC)C1c1ccc(OC)cc1 (stereo not drawn) do in these assays?
GALR2 blocker: -14; GALR2 agonist: 1; CD11b adhes inh: 1; S1P2 blocker: -22; S1P2 agonist: 0; Mac1 fbg enh: -4

Results for O=C(NC1CCCCC1)C(c1ccco1)N(C(=O)c1csnn1)C1CCCC1 (stereo not drawn) ?
GALR2 blocker: -6; GALR2 agonist: -2; CD11b adhes inh: 7; S1P2 blocker: 15; S1P2 agonist: -3; Mac1 fbg enh: 3

Results for CCn1nc(NC(=O)c2ccccn2)c2cc3cc(C)ccc3nc21 ?
GALR2 blocker: 12; GALR2 agonist: 8; CD11b adhes inh: -7; S1P2 blocker: -35; S1P2 agonist: 14; Mac1 fbg enh: -1

How did Cc1oc2c(C)c3oc(=O)c4c(c3cc2c1C)CCC4 do in these assays?
GALR2 blocker: -7; GALR2 agonist: 9; CD11b adhes inh: -2; S1P2 blocker: -16; S1P2 agonist: -6; Mac1 fbg enh: 23; GALR2 agon conf: -1; BLA act counter: -2

How did CN(C)CCNC(=O)NC(=O)c1ccc(Cl)cc1 do in these assays?
GALR2 blocker: 5; GALR2 agonist: 21*; GALR2 agon conf: -1; BLA act counter: -2

How did C(=C\c1ccccc1)/CSc1nnc(-c2ccncc2)n1Cc1ccco1 do in these assays?
GALR2 blocker: -1; GALR2 agonist: -1; CD11b adhes inh: 19; Mac1 fbg enh: 1

What do the screens show for `COc1ccc(N2CCN(c3ncnc4c3cnn4-c3ccc(C)cc3C)CC2)cc1`?
GALR2 blocker: 5; GALR2 agonist: -1; S1P2 blocker: 10; S1P2 agonist: -4

Results for CC(C)OP(C)(=O)CN1CCN(CP(C)(=O)OC(C)C)CC1 (stereo not drawn) ?
GALR2 blocker: -1; GALR2 agonist: -1; CD11b adhes inh: -2; S1P2 blocker: 16; S1P2 agonist: -9; Mac1 fbg enh: -1

How did Cc1csc(NC(=O)c2cc3c(s2)-c2ccccc2OC3)n1 do in these assays?
GALR2 blocker: 4; GALR2 agonist: 9; CD11b adhes inh: 29; S1P2 blocker: -6; S1P2 agonist: -1; Mac1 fbg enh: 10; GALR2 agon conf: 3; BLA act counter: 6

What do the screens show for `CCOC(=O)C(=Cc1ccc(F)cc1)C(=O)OCC`?
GALR2 blocker: 17; GALR2 agonist: 0; CD11b adhes inh: -1; S1P2 blocker: 39; S1P2 agonist: -5; Mac1 fbg enh: 4

How did COc1ccc(Cn2c(SCc3ccccc3C)nc3cc(OC)c(OC)cc3c2=N)cc1 do in these assays?
GALR2 blocker: -8; GALR2 agonist: 9.1*; CD11b adhes inh: -3; S1P2 blocker: 6; S1P2 agonist: -6; Mac1 fbg enh: 135*; GALR2 agon conf: 8.8*; BLA act counter: 6

What do the screens show for `CCc1ccc2oc(-c3cccc(N)c3)nc2c1`?
GALR2 blocker: 11; GALR2 agonist: -2; CD11b adhes inh: 58; S1P2 blocker: -14; S1P2 agonist: -9; Mac1 fbg enh: -4

Results for Cc1cccnc1NC(=O)CCCN1C(=O)c2ccccc2C1=O ?
GALR2 blocker: -3; GALR2 agonist: -2; CD11b adhes inh: -2; S1P2 blocker: 0; S1P2 agonist: -1; Mac1 fbg enh: -4

What do the screens show for `COc1ccccc1-c1c(C#N)c(N)nc2c1CCc1ccccc1-2`?
GALR2 blocker: 12; GALR2 agonist: 5.7*

Results for Cc1ccc2nc(SCC(=O)N(CC(C)C)c3c(N)n(CC(C)C)c(=O)[nH]c3=O)[nH]c2c1 ?
GALR2 blocker: -6; GALR2 agonist: 40*; CD11b adhes inh: 34; S1P2 blocker: -14; S1P2 agonist: 3; Mac1 fbg enh: 1; GALR2 agon conf: -1; BLA act counter: -2

Results for CC(/C=N/NC(=O)Cn1cnc2ccccc21)=C\c1ccccc1 ?
GALR2 blocker: 3; GALR2 agonist: 0; CD11b adhes inh: 11; Mac1 fbg enh: 1

How did CCCCCCc1cc2cc(S(=O)(=O)c3ccc(F)c(Cl)c3)c(=O)oc2cc1O do in these assays?
GALR2 blocker: 8; GALR2 agonist: 19*; CD11b adhes inh: 99; Mac1 fbg enh: -8; GALR2 agon conf: 26*; BLA act counter: 50*

Results for C=CCNC(=O)/C(C#N)=C/c1cn(-c2ccccc2)nc1-c1cccs1 ?
GALR2 blocker: 10; GALR2 agonist: 13*; CD11b adhes inh: 5; Mac1 fbg enh: 5; GALR2 agon conf: 11*; BLA act counter: 5

What do the screens show for `Cc1ccc(C)c(OCCCCn2cnc3ccccc3c2=O)c1`?
GALR2 blocker: -1; GALR2 agonist: -2; CD11b adhes inh: -5; S1P2 blocker: -19; S1P2 agonist: -1; Mac1 fbg enh: -1

What do the screens show for `CCS(=O)(=O)N1CCN(c2cccc(C)c2C)CC1`?
GALR2 blocker: -5; GALR2 agonist: 17*; CD11b adhes inh: -6; S1P2 blocker: 8; S1P2 agonist: -6; Mac1 fbg enh: 3; GALR2 agon conf: -1; BLA act counter: -2

What do the screens show for `COC(=O)c1c(C)[nH]c(C(=O)CSc2nnnn2-c2ccccc2)c1C`?
GALR2 blocker: -5; GALR2 agonist: 99*; CD11b adhes inh: -6; S1P2 blocker: 2; S1P2 agonist: -6; Mac1 fbg enh: -6; GALR2 agon conf: 0; BLA act counter: -2

How did COC(=O)CN1C(=O)C2(OCCCO2)c2ccccc21 do in these assays?
GALR2 blocker: 4; GALR2 agonist: -1; CD11b adhes inh: -12; S1P2 blocker: 16; S1P2 agonist: -2; Mac1 fbg enh: 0

Results for CCCCCc1c(C)c(C#N)c2nc3ccccc3n2c1-n1ccnc1C ?
GALR2 blocker: -10; GALR2 agonist: -1; CD11b adhes inh: 7; S1P2 blocker: 6; S1P2 agonist: 1; Mac1 fbg enh: -4

Screening results deposited in PubChem BioAssay by several laboratories.
